The panel holds about 83,000 compounds, 20% with a hit somewhere; the sample as a whole holds those more often.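 96-well plates, one dose, 48 hours. Percent growth reported; active if below 10.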 A number with no mark means an inactive call. The source made the active and inactive calls.

We go through seven compounds from PubChem BioAssay (NCI).

Common to all, as to assay: NCI-60 one-dose screen, 48 h (100 = growth as untreated, 0 = no growth, -100 = all killed)
One experiment deals with DU-145 prostate. Conditions: 10 µM unless noted.
In a further experiment the test system is K-562 leukemia. Conditions: 10 µM unless noted.
The next experiment has as its system MALME-3M melanoma. The following applies: 10 µM unless noted.
A further experiment has as its system MDA-MB-231 breast. Conditions: 10 µM unless noted.
In another experiment the test system is RXF 393 renal. The following applies: 10 µM unless noted.
Another experiment has as its system SF-268 CNS. Conditions: 10 µM unless noted.
A further experiment has as its system SF-295 CNS. The following applies: 10 µM unless noted.
The test system of another experiment is SF-539 CNS. Conditions: 10 µM unless noted.
For another experiment, the system named is UACC-257 melanoma. Conditions: 10 µM unless noted.
Another experiment concerns M14 melanoma. Conditions: 10 µM unless noted.
For a further experiment, the system named is HCT-15 colon. Conditions: 10 µM unless noted.
The subject of another experiment is HT29 colon. Conditions: 10 µM unless noted.
A further experiment concerns SNB-75 CNS. Conditions: 10 µM unless noted.
A further experiment relates to SNB-19 CNS. Conditions: 10 µM unless noted.
For the next experiment, the system named is U251 CNS. The following applies: 10 µM unless noted.
Another experiment deals with PC-3 prostate. The following applies: 10 µM unless noted.
In another experiment the test system is SK-MEL-5 melanoma. Conditions: 10 µM unless noted.
In the next experiment the test system is UACC-62 melanoma. The following applies: 10 µM unless noted.
For the next experiment, the system named is SK-MEL-28 melanoma. Conditions: 10 µM unless noted.
The subject of the next experiment is LOX IMVI melanoma. Conditions: 10 µM.

Regarding `O=C(Nc1ccc(Cl)c(Cl)c1)OCc1ccco1`, the growth with DU-145 prostate is 54.8%; in the experiment on K-562 leukemia, 15.8%; in the experiment with MALME-3M melanoma, 68.6%; in the experiment on MDA-MB-231 breast it was 52.2%; in the experiment on RXF 393 renal it was 56%; with SF-268 CNS it was 47.8%. The growth with SF-295 CNS was 31.6%; with SF-539 CNS, 41.8%; with UACC-257 melanoma, 62.6%; in the experiment on M14 melanoma it was 44.9%; with HCT-15 colon, 29.7%; in the experiment with HT29 colon, 34%. Moreover, the growth with SNB-75 CNS was 8.5% (active); in the experiment on SNB-19 CNS, 63.3%; with U251 CNS it was 43.1%; in the experiment on PC-3 prostate it was 54.1%; in the experiment with SK-MEL-5 melanoma it was 30.6%; in the experiment on UACC-62 melanoma it was 25.5%. The growth in the experiment on SK-MEL-28 melanoma is 74.1%.
With `CC(C)(C)c1ccc(O)c(Br)c1`, the growth in the experiment with DU-145 prostate was 105%; in the experiment on K-562 leukemia, 120%; in the experiment on MALME-3M melanoma it was 99.8%; with MDA-MB-231 breast, 104%; in the experiment on RXF 393 renal it was 91.2%; with SF-268 CNS, 95.5%. Further, the growth in the experiment with SF-295 CNS was 95.8%; in the experiment with SF-539 CNS, 102%; in the experiment with UACC-257 melanoma, 111%; in the experiment with M14 melanoma, 95.8%; in the experiment with HCT-15 colon, 104%; with HT29 colon, 103%. The growth is 77% in the experiment on SNB-75 CNS; 95.9% in the experiment with SNB-19 CNS; 106% in the experiment on U251 CNS; 101% with PC-3 prostate; 98.2% with UACC-62 melanoma; 98.3% in the experiment on LOX IMVI melanoma. Moreover, the growth in the experiment with SK-MEL-28 melanoma was 102%.
`CCCCCCCCCCCC[n+]1ccc(CCCCCCCCC)cc1`: the growth is -83.6% (active) in the experiment on DU-145 prostate; -37.4% (active) in the experiment with K-562 leukemia; -76.4% (active) in the experiment on MALME-3M melanoma; -81.1% (active) in the experiment on MDA-MB-231 breast; -78.9% (active) in the experiment on RXF 393 renal; -79.2% (active) in the experiment on SF-268 CNS. The growth in the experiment with SF-295 CNS is -51.3% (active); in the experiment with SF-539 CNS it was -80.7% (active); in the experiment with UACC-257 melanoma, -18.4% (active); in the experiment on M14 melanoma it was -82.6% (active); in the experiment with HCT-15 colon it was -48% (active); with HT29 colon, -84% (active). Further, the growth in the experiment on SNB-75 CNS is -70% (active); in the experiment on SNB-19 CNS it was -74.5% (active); with U251 CNS, -94.6% (active); in the experiment with PC-3 prostate it was -51.6% (active); in the experiment on SK-MEL-5 melanoma, -96.8% (active); in the experiment with UACC-62 melanoma, -76.9% (active). Besides, the growth in the experiment on LOX IMVI melanoma was -94.6% (active); in the experiment on SK-MEL-28 melanoma it was -70.9% (active).
Consider `c1ccc(-c2cc3cc4ccccc4cn3c2)cc1`, for which the growth was 101% with DU-145 prostate; 64.3% with K-562 leukemia; 91.3% in the experiment with MALME-3M melanoma; 81.6% in the experiment with MDA-MB-231 breast; 104% in the experiment on RXF 393 renal; 95.7% in the experiment with SF-268 CNS. Also, the growth with SF-295 CNS was 84.8%; in the experiment on SF-539 CNS it was 104%; in the experiment with UACC-257 melanoma it was 91.6%; in the experiment with M14 melanoma, 94.7%; with HCT-15 colon, 100%; in the experiment with HT29 colon it was 105%. The growth in the experiment on SNB-75 CNS was 89.9%; in the experiment on SNB-19 CNS it was 92.3%; in the experiment on U251 CNS, 82.4%; in the experiment with PC-3 prostate it was 78.9%; in the experiment on SK-MEL-5 melanoma, 80.6%; in the experiment with LOX IMVI melanoma, 86%. In addition, the growth in the experiment on SK-MEL-28 melanoma is 98.5%.
Consider `CCCCCCN(CCCCCC)CCCNc1nccc2ccccc12`, for which the growth is 26.5% with DU-145 prostate; 0.764% (active) with K-562 leukemia; -58.6% (active) with MALME-3M melanoma; 1.89% (active) with MDA-MB-231 breast; 29.5% in the experiment with RXF 393 renal; 33.2% with SF-268 CNS. For the same compound, the growth was -50.8% (active) in the experiment on SF-295 CNS; -23.2% (active) in the experiment with SF-539 CNS; 41.7% in the experiment on UACC-257 melanoma; -41.3% (active) in the experiment on M14 melanoma; 17% in the experiment with HCT-15 colon; -11.6% (active) with HT29 colon. Further, the growth with SNB-75 CNS is 33.5%; in the experiment on SNB-19 CNS, 20.3%; in the experiment with U251 CNS, 9.66% (active); in the experiment with PC-3 prostate, 20.4%; with SK-MEL-5 melanoma, -91.3% (active); in the experiment with UACC-62 melanoma, 21.8%. The growth was -39.3% (active) with LOX IMVI melanoma and 13.1% in the experiment on SK-MEL-28 melanoma.
As for `COC(=O)c1nc(=S)[nH]c(C(=O)OC)c1C(=O)c1ccc(Cl)c(Cl)c1`, the growth was 120% in the experiment with DU-145 prostate; 113% in the experiment on K-562 leukemia; 102% in the experiment with MALME-3M melanoma; 102% in the experiment with MDA-MB-231 breast; 112% in the experiment with RXF 393 renal; 111% with SF-268 CNS. Further, the growth was 99.8% in the experiment on SF-295 CNS; 102% with SF-539 CNS; 111% in the experiment on UACC-257 melanoma; 107% in the experiment with M14 melanoma; 105% in the experiment with HCT-15 colon; 112% in the experiment with HT29 colon. Also, the growth in the experiment on SNB-75 CNS is 92.7%; with SNB-19 CNS, 105%; in the experiment with U251 CNS it was 103%; in the experiment on PC-3 prostate, 106%; in the experiment on SK-MEL-5 melanoma it was 101%; in the experiment with UACC-62 melanoma it was 102%. Further, the growth with LOX IMVI melanoma is 99.2%; with SK-MEL-28 melanoma it was 124%.
Turning to `O=C1C=CC(=O)c2c(O)c(CO)c(CO)c(O)c21`, the growth in the experiment on DU-145 prostate is 54.9%; with K-562 leukemia it was 91.7%; in the experiment on MALME-3M melanoma it was 9.33% (active); in the experiment with MDA-MB-231 breast it was 89.6%; with RXF 393 renal it was 98%; in the experiment with SF-268 CNS, 111%. The growth in the experiment on SF-295 CNS was 95%; in the experiment with SF-539 CNS, 104%; with UACC-257 melanoma, 94.4%; in the experiment with M14 melanoma it was 14%; in the experiment with HCT-15 colon it was 37.8%; with HT29 colon, 60%. In addition, the growth in the experiment with SNB-75 CNS was 55.9%; with SNB-19 CNS, 103%; in the experiment with U251 CNS it was 105%; in the experiment with PC-3 prostate, 25.6%; with UACC-62 melanoma, 93.3%; in the experiment on LOX IMVI melanoma, 73.5%.
